LMP1 NFkB inh: EBV LMP1-driven NF-kappaB luciferase reporter inhibitors, primary screen, cell-based, luminescence, single point | LMP1-induced NF-kappaB luciferase reporter cells | hit rate 0.69% among 350,000 | inhibition, % at 12.5 µM | AID 504558, 2011; in the data active means inhibition above about 41%
TWEAK Fn14 block: inhibitors of TWEAK-Fn14 signaling, primary screen, luciferase reporter cells, uHTS. hit rate 2% among 360,000. TWEAK-stimulated Fn14 reporter cells, luciferase luminescence, 8 h. inhibition, % at 10 µM; in the data active means inhibition above about 50%
LGR2 inh: inhibitors of bursicon-induced LGR2 CRE-luciferase signal, primary screen, cell-based, HEK293, CRE-luciferase reporter, bursicon stimulation. Drosophila bursicon receptor LGR2 (rickets). inhibition, % at 9.99 µM. hit rate 0.35% among 380,000. AID 720647, 2013. bursicon-stimulated, 4 h;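 active means drop in luminescence signal, shown as inhibition above about 50% in the replicate tests, limit read from the data, passing the limit was not always enough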;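 further: agonist challenge used bursicon conditioned medium at about half maximal strength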
TROY NFkB inh: inhibitors of TROY-driven NF-kB signaling, primary screen, Q293 LMP1-TROYcd cells, NF-kB luciferase, uHTS; Q293 LMP1-TROYcd NF-kB luciferase reporter, 4 h; inhibition, % at 10 µM; hit rate 0.98% among 360,000; AID 1347056, 2019;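 active means compounds whose plate-normalised and pattern-corrected inhibition of the luciferase reporter signal at the single screening dose is 50% or more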
MITF TRPM1 inh: inhibitors of MITF-dependent TRPM1 promoter reporter, primary screen, cell-based, SK-MEL-5, single point, luciferase. SK-MEL-5 TRPM1 promoter luciferase, 24 h. inhibition, % at 12.5 µM. hit rate 0.83% among 330,000. AID 488899, 2010;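 active means mean inhibition across replicates of 60% or more, whatever share of single replicates reaches that level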
MITF TRPM1 HTS: activators of MITF-driven TRPM1 promoter reporter, primary screen, cell-based, SK-MEL-5, luciferase, single point; activation, % at 12.5 µM; hit rate 0.75% among 300,000; SK-MEL-5 TRPM1-promoter luciferase, 24 h; % of positive control, neutral wells = 0;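 active means mean activation of at least 80% with every replicate also reaching 80%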
Hits are given with their value; 0 = inactive; ? = inconclusive; - = not tested or not shown. A selection: hits, their analogues and other compounds. The true share with any hit is near 3%.

SMILES	LMP1 NFkB inh	TWEAK Fn14 block	LGR2 inh	TROY NFkB inh	MITF TRPM1 inh	MITF TRPM1 HTS
COc1ccc(-c2cnc3c(c2)C(=O)N([C@H](C)CO)C[C@H](C)[C@H](CN(C)C(=O)C2CCCCC2)O3)cc1	-	-	0	-	-	-
COC(=O)Cc1ccc(NC(=O)c2ccc(C(C)(C)C)cc2)cc1	48.4	0	-	0	0	0
O=c1c2c3c(sc2ncn1/N=C/c1ccc([N+](=O)[O-])o1)CCCC3	0	64	0	0	82	0
C[C@@H]1CN([C@H](C)CO)C(=O)c2cc(NS(=O)(=O)c3ccc(Cl)cc3)ccc2O[C@@H]1CN(C)S(=O)(=O)c1ccccc1	-	-	0	-	-	-
O=[N+]([O-])c1ccc(NN=Cc2cccc3ccccc23)nc1	0	0	0	0	0	0
O=C(Nc1ccc(Br)cc1)c1ccc(F)c(S(=O)(=O)N2CCN(c3ccccn3)CC2)c1	0	53.1	0	0	0	0
CCc1ccc(C(=O)CN(C#N)c2nc(C)cc(C)n2)cc1	0	62	0	0	0	0
CS(=O)(=O)c1ccc(C(=O)OCC(=O)N2CCOCC2)cc1[N+](=O)[O-]	-	0	0	0	-	-
COc1cc(/C=C(\C#N)c2ccccn2)ccc1OCc1ccccc1Cl	70	0	0	0	0	0
Cn1c(C(=O)O)c(CC(=O)Nc2ccc3c(c2)OCCO3)c2ccccc21	0	92	-	77	0	0
CCCCn1c2c(c(=N)c3c1CCC3)CCC2	0	0	0	0	0	0
C[C@@H]1CN([C@@H](C)CO)C(=O)c2cc(-c3ccncc3)cnc2O[C@H]1CN(C)C(=O)C1CCC1	-	-	0	-	-	-
COc1cccc(C(=O)N2CCN(c3nc4cc(C)cc(C)c4cc3C#N)CC2)c1	57	0	0	0	-	-
Clc1ccsc1-c1ccc2ccccc2n1	0	0	-	0	0	0
Cc1c(S(=O)(=O)Nc2ccc3c(c2)OCCO3)cnn1C	0	0	0	0	0	0
Cc1nnc(SCC(=O)N2CCC(c3noc4ccc(F)cc34)CC2)s1	?	68	0	0	0	0
C[C@@H]1CN([C@@H](C)CO)C(=O)c2cc(C#Cc3ccccc3F)cnc2O[C@@H]1CN(C)C(=O)Cc1cccnc1	-	-	0	-	-	-
CCCNC(=O)[C@@H]1[C@@H](CO)[C@@H]2Cn3c(ccc(-c4ccccc4F)c3=O)[C@H]1N2C(=O)CC	-	-	0	-	-	-
COc1ccc(-c2cc(=O)oc3cc(O)ccc23)cc1	0	64	0	0	0	0
O=C(Nc1scc(-c2ccc(F)cc2)c1C(=O)O)c1ccco1	0	0	-	0	0	0
CC(C)OC(=O)C(C(=O)C(F)(F)F)c1cc(NS(=O)(=O)c2ccc3ccccc3c2)c2ccccc2c1O (stereo not given)	0	62	-	68	0	0
COc1ccc(CCC(=O)NNC(=O)c2ccc(F)cc2)cc1	0	53	0	0	0	0
C[C@@H]1CN([C@@H](C)CO)C(=O)c2cc(C#C[C@@H](C)O)cnc2O[C@@H]1CN(C)C(=O)Cc1ccncc1	-	-	0	-	-	-
CCCCCc1nc2sc3c(c2c(=O)n1NC(=O)c1ccc([N+](=O)[O-])cc1)CC(C)(C)OC3	0	70.2	0	0	0	0
Cc1sc2ncnc(SCC(=O)N3CCC(c4noc5ccc(F)cc45)CC3)c2c1C	0	0	0	0	0	0
SMILES	LMP1 NFkB inh	TWEAK Fn14 block	LGR2 inh	TROY NFkB inh	MITF TRPM1 inh	MITF TRPM1 HTS
Nc1cc(OCc2ccccc2)ccc1OCc1ccccc1	0	0	0	0	0	0
Cc1ccc(C(=O)c2ccccc2C(=O)OCC(=O)Nc2cccc([N+](=O)[O-])c2)cc1	0	0	0	0	0	0
CO[C@H]1CN(C)C(=O)c2ccc(NC(=O)C3CCC3)cc2OC[C@@H](C)N(Cc2ccncc2)C[C@H]1C	-	-	0	-	-	-
COc1ccc(C)cc1NC(=O)CNC(=O)c1sc2ccccc2c1Cl	0	0	0	0	0	0
Cc1ccc(Cl)cc1-n1ncc2c(NNC(=O)c3ccco3)ncnc21	0	63	0	0	0	0
C=CCN1C(=O)/C(=C\C(C)=C\c2ccccc2)SC1=S	0	0	0	0	0	-
CC(/C=C1\SC(=O)N(CCCC(=O)O)C1=O)=C\c1ccccc1	72	104	0	87	85	0
O=C(c1cc(-c2ccc(Cl)c(Cl)c2)on1)N1CCCCCC1	0	0	0	0	0	131
O=C(COC(=O)c1ccc2c(c1)OCCO2)Nc1cccc(S(=O)(=O)N2CCOCC2)c1	0	0	0	56	0	0
C[C@H](CO)N1C[C@H](C)[C@H](CN(C)C(=O)Cc2ccccc2)Oc2ncc(C3=CCCCC3)cc2C1=O	-	-	0	-	-	-
COCC(=O)Nc1ccc2c(c1)OC[C@@H](C)N(C(=O)C1CCCC1)C[C@@H](C)[C@@H](OC)CN(C)C2=O	-	-	0	-	-	-
COCC#Cc1cnc2c(c1)C(=O)N([C@@H](C)CO)C[C@H](C)[C@@H](CN(C)C(=O)C1CC1)O2	-	-	0	-	-	-
O=C(N/N=C/c1cccc(Oc2ccc([N+](=O)[O-])cc2[N+](=O)[O-])c1)c1cncc(Br)c1	0	0	0	59	0	0
COc1cccc(NC(=O)N[C@@H]2C=C[C@H](CC(=O)Nc3ccccc3)O[C@@H]2CO)c1	-	-	0	-	-	-
Nc1ncnc2c1C(c1ccccc1)c1c(ccc3ccccc13)O2 (stereo not given)	0	0	0	57	0	0
CCC(=O)N[C@H]1C=C[C@@H](CC(=O)NCc2cc(F)cc(F)c2)O[C@@H]1CO	-	-	0	-	-	-
COc1ccc(OC)c(S(=O)(=O)Nc2ccc3c(c2)OCCO3)c1	0	84	0	76	-	-
CCOC(=O)Cn1c(=NC(=O)c2ccc([N+](=O)[O-])s2)sc2ccccc21	0	0	-	0	73	0
O=C(CN(C1CCCCC1)S(=O)(=O)c1ccc(F)cc1)NCC1CCCO1 (stereo not given)	0	0	0	0	86	0
COc1ccc(-c2cc(C(=O)Nc3sc4c(c3C#N)CCCC4)c3ccccc3n2)cc1	0	0	0	0	0	0

Assay outcomes (PubChem BioAssay)
